We go through 52 sequences from PMC6451091, “NextPBM: a platform to study cell-specific transcription factor binding and cooperativity”.

Over roughly 3,700 sequences, “z-score” has its median near 4; the highest 2% begin near 8.4. The sample as a whole holds a higher share of the highest values than the screen did.

The target of assay [1] is PU.1 (IVT) (UniProt P17947 1-270). Kind of assay: protein-binding microarray (PBM); 20 mM HEPES pH 7.9, 100 mM NaCl, 1 mM DTT, 0.2 mg/mL BSA, 0.02% Triton X-100, 2% milk, 0.4 mg/mL salmon testes DNA; 1 h; temperature not stated; high values mean tight binding. As to conditions: dsDNA, one strand shown. Put shortly:
(§1)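 Full-length untagged PU.1 was made by coupled human in vitro transcription/translation. It was bound for 1 h to custom double-stranded DNA microarrays carrying 20-bp genomic sites and single-nucleotide variants, 10 probes per site (5 per orientation). The binding buffer was HEPES pH 7.9 with 100 mM NaCl, 2% milk and salmon testes DNA. Bound protein was detected with anti-PU.1 and then a fluorescent secondary antibody. Binding is a z-score from scanned fluorescence after linear-regression normalisation.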

For assay [2] the target is unchanged. Described as above. As to conditions: dsDNA, one strand shown. Put shortly:
as §1
The source holds these as a separate data set.

With “GCCTAGCACAAAAAAAGGAAGTCCTTGTGGTGCTAGGTCTTGATTCGCTTGACGCTGCTG”, in assay [1], the binding signal came out at 6.48 z-score.
On the same count and under the same terms, under “GCCTAGCACTTGGTCAGGAAGTGAAACTGGTGCTAGGTCTTGATTCGCTTGACGCTGCTG” stands 1.38 z-score.
Turning to “GCCTAGCACAGAAAGAGGAAGTCACAAGGGTGCTAGGTCTTGATTCGCTTGACGCTGCTG”, the binding signal in assay [2] was found to be 7.68 z-score.
For “GCCTAGCACGAAAGAGGGAAGTGAAAGTCGTGCTAGGTCTTGATTCGCTTGACGCTGCTG”, the binding signal in assay [1] was 5.25 z-score.
The sequence “GCCTAGCACGATATGAGGAACTGAAAGCTGTGCTAGGTCTTGATTCGCTTGACGCTGCTG” displayed a binding signal in assay [1] of 4.06 z-score.
Still for that read-out and setting: next, “GCCTAGCACAATAAAGGGAAGTGACTGCTGTGCTAGGTCTTGATTCGCTTGACGCTGCTG”: 5.43 z-score.
In assay [2], “GCCTAGCACAAAAAAAGGAACGGGCTAGAGTGCTAGGTCTTGATTCGCTTGACGCTGCTG” yielded a binding signal of 1.48 z-score.
“GCCTAGCACAAAAAGAGGAAATGAAAAGAGTGCTAGGTCTTGATTCGCTTGACGCTGCTG”: in assay [1], the binding signal is 6.67 z-score.
Still for that read-out and setting: next, “GCCTAGCACAGAAAGAGGAACTGACTGACGTGCTAGGTCTTGATTCGCTTGACGCTGCTG”: 6.61 z-score; “GCCTAGCACTGAAAAGGGAAGTGAGGAAGGTGCTAGGTCTTGATTCGCTTGACGCTGCTG”: 5.34 z-score; “GCCTAGCACGAGAAGAGGAAGTAGAACAAGTGCTAGGTCTTGATTCGCTTGACGCTGCTG”: 6.62 z-score.
Still for that read-out and setting: next, “GCCTAGCACACGAAGAGGAAGTAAAAGGCGTGCTAGGTCTTGATTCGCTTGACGCTGCTG”: 6.54 z-score.
With “GCCTAGCACAAAAAGAGGAAGTAGAGAACGTGCTAGGTCTTGATTCGCTTGACGCTGCTG”, in assay [2], the binding signal is 8.97 z-score.
“GCCTAGCACAAAAAGAGGAAGGGAGTAGAGTGCTAGGTCTTGATTCGCTTGACGCTGCTG”: in assay [1], the binding signal worked out at 4.77 z-score.
On the same count and under the same terms, next, “GCCTAGCACAAAAAAAGGAAGTGGTAAACGTGCTAGGTCTTGATTCGCTTGACGCTGCTG”: 6.51 z-score.
In assay [2], “GCCTAGCACAAAAAGAGGAAGTAAAAGACGTGCTAGGTCTTGATTCGCTTGACGCTGCTG” yielded a binding signal of 8.93 z-score.
In assay [1], “GCCTAGCACCGAAAGGGGATGTGCTAAACGTGCTAGGTCTTGATTCGCTTGACGCTGCTG” returned a binding signal of 1.8 z-score.
On the same count and under the same terms, under “GCCTAGCACTATATAGGGAAGTGGGATTCGTGCTAGGTCTTGATTCGCTTGACGCTGCTG” stands 4.85 z-score.
“GCCTAGCACTAAATGAGGAAGTGACAGCTGTGCTAGGTCTTGATTCGCTTGACGCTGCTG”: the binding signal in assay [2] is 7.57 z-score.
The same measure, in the same setting: next, “GCCTAGCACAATGGCAGGAAGTGAAATCAGTGCTAGGTCTTGATTCGCTTGACGCTGCTG”: 2.15 z-score.
The same measure, in the same setting: next, “GCCTAGCACCGAAAGGGGAAGTGCTAAAAGTGCTAGGTCTTGATTCGCTTGACGCTGCTG”: 6.97 z-score.
Same read-out and setting: under “GCCTAGCACGAAAAGCGGAAGTGGTGTGGGTGCTAGGTCTTGATTCGCTTGACGCTGCTG” stands 8.61 z-score; under “GCCTAGCACCAAAAAAGGAAGTGGCTGTGGTGCTAGGTCTTGATTCGCTTGACGCTGCTG”, 5.51 z-score.
“GCCTAGCACGAAAGGAGGAAGTGGAGGGTGTGCTAGGTCTTGATTCGCTTGACGCTGCTG” showed a binding signal in assay [1] of 5.92 z-score.
The sequence “GCCTAGCACCAAAAGCGGAAGTGGTGCCTGTGCTAGGTCTTGATTCGCTTGACGCTGCTG” displayed a binding signal in assay [2] of 8.56 z-score.
“GCCTAGCACGAAAAGGGGAAGTGCTGGGGGTGCTAGGTCTTGATTCGCTTGACGCTGCTG” had a binding signal in assay [2] of 7.77 z-score.
In turn, “GCCTAGCACCAAAAAGGGAAGTGGAAGCTGTGCTAGGTCTTGATTCGCTTGACGCTGCTG” had a binding signal in assay [1] of 6.2 z-score.
In assay [2], “GCCTAGCACAAAAAAAGGAAAGGAAAGTAGTGCTAGGTCTTGATTCGCTTGACGCTGCTG” returned a binding signal of 1.27 z-score.
Regarding “GCCTAGCACAAAATGAGGAAGTACCCTCTGTGCTAGGTCTTGATTCGCTTGACGCTGCTG”, the binding signal in assay [2] was found to be 8.28 z-score.
The same measure, in the same setting: under “GCCTAGCACAAATAGAGGAAGTGGAATGGGTGCTAGGTCTTGATTCGCTTGACGCTGCTG” stands 7.2 z-score.
Take “GCCTAGCACAAAATGAGGAAGTGTGATTAGTGCTAGGTCTTGATTCGCTTGACGCTGCTG”: the binding signal in assay [2] worked out at 7.8 z-score.
Still for that read-out and setting: under “GCCTAGCACAAAATGAGGAAGTGCATTGAGTGCTAGGTCTTGATTCGCTTGACGCTGCTG” stands 8.07 z-score; under “GCCTAGCACAAAATGAGGAAGTGCTTCTAGTGCTAGGTCTTGATTCGCTTGACGCTGCTG”, 8.37 z-score.
Still for that read-out and setting: under “GCCTAGCACAAAAGGAGGAAGTTGGTTGGGTGCTAGGTCTTGATTCGCTTGACGCTGCTG” stands 7.62 z-score; under “GCCTAGCACAAAATGAGGAAGTGAGCTAAGTGCTAGGTCTTGATTCGCTTGACGCTGCTG”, 7.94 z-score.
Turning to “GCCTAGCACAAAATGAGGAAGTAATTCCTGTGCTAGGTCTTGATTCGCTTGACGCTGCTG”, in assay [2], the binding signal was determined as 8.66 z-score.
In assay [2], “GCCTAGCACAAAATGAGGAAGTTGGATGGGTGCTAGGTCTTGATTCGCTTGACGCTGCTG” had a binding signal of 8.35 z-score.
For the sequence “GCCTAGCACAAAATGAGGAAGTGACTTTGGTGCTAGGTCTTGATTCGCTTGACGCTGCTG”, the binding signal in assay [2] amounted to 8.87 z-score.
In the case of “GCCTAGCACAAAATGAGGAACTGCTGTCTGTGCTAGGTCTTGATTCGCTTGACGCTGCTG”, in assay [2], the binding signal worked out at 6.9 z-score.
On the same count and under the same terms, under “GCCTAGCACAAAATGAGGAAGTGAACAAAGTGCTAGGTCTTGATTCGCTTGACGCTGCTG” stands 8.02 z-score.
Regarding “GCCTAGCACACAATGAGGAAGTGCTGGCCGTGCTAGGTCTTGATTCGCTTGACGCTGCTG”, the binding signal in assay [1] was determined as 6.19 z-score.
“GCCTAGCACTAAAGGAGGAATTGAAACCAGTGCTAGGTCTTGATTCGCTTGACGCTGCTG” registered a binding signal in assay [2] of 1.22 z-score.
As for “GCCTAGCACGCCAGGAGGAAGTGGAAATGGTGCTAGGTCTTGATTCGCTTGACGCTGCTG”, in assay [2], the binding signal stood at 4.22 z-score.
In assay [2], “GCCTAGCACGACAAGAGGAAGTGCAAGATGTGCTAGGTCTTGATTCGCTTGACGCTGCTG” yielded a binding signal of 4.87 z-score.
Still for that read-out and setting: under “GCCTAGCACATATGGAGGAAGTGGAACCCGTGCTAGGTCTTGATTCGCTTGACGCTGCTG” stands 3.92 z-score.
Sequence “GCCTAGCACCTGCCAGGGAAGTGTAAGCAGTGCTAGGTCTTGATTCGCTTGACGCTGCTG” had a binding signal in assay [1] of 0.66 z-score.
Regarding “GCCTAGCACAAAAAGAAGAAGTGGGGCTTGTGCTAGGTCTTGATTCGCTTGACGCTGCTG”, the binding signal in assay [1] came to 4.26 z-score.
In assay [2], “GCCTAGCACTGAAAGGGGAAGTCTTTTTAGTGCTAGGTCTTGATTCGCTTGACGCTGCTG” returned a binding signal of 6.55 z-score.
Same read-out and setting: next, “GCCTAGCACAAAATGAGGAAGTGGAAGGGGTGCTAGGTCTTGATTCGCTTGACGCTGCTG”: 8.15 z-score; “GCCTAGCACAAAATGAGGAAGTGCTGGCAGTGCTAGGTCTTGATTCGCTTGACGCTGCTG”: 8.14 z-score.
In assay [2], “GCCTAGCACAAAATGAGGAAGTGGCTTTGGTGCTAGGTCTTGATTCGCTTGACGCTGCTG” showed a binding signal of 8.37 z-score.
The same measure, in the same setting: under “GCCTAGCACTAAATGAGGAAGTGTGCTGTGTGCTAGGTCTTGATTCGCTTGACGCTGCTG” stands 7.74 z-score.
